Among all 5,500 compounds or so, about 2,000 (36%) were called active. Another 18% or so got no clear call; they are omitted. Rule as the data show it: active = normalized growth mostly below about 0.91 (no sharp cut-off); inconclusive = no clear call, values can overlap the other calls; inactive = mostly above about 0.92. The list shows a part of the results.
Experiment: chemical genetic growth profiling, strain panel (AID 1159580);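 also: tested at 20 µM; growth read once vehicle control cultures reached saturation at 30 °C; 1 = growth at the plate median or of vehicle wells; lower values mean less growth of the strain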
Settings: S. cerevisiae deletion strains, growth OD

Measured: normalized growth

CC1=C(/C=C/C(C)=C/C=C/C(C)=C/C=C/C=C(C)/C=C/C=C(C)/C=C/C2=C(C)C(=O)C(O)CC2(C)C)C(C)(C)CC(O)C1=O (stereo not drawn)
inactive: locus YAL021C, strain ccr4, stronger effect = lower value 1.04 | locus YAL026C, strain drs2, stronger effect = lower value 1.07 | locus YAL030W, strain snc1, stronger effect = lower value 1.03 | locus YBL061C, strain skt5, stronger effect = lower value 1.03 | locus YBR009C, strain hhf1, stronger effect = lower value 1.05 | locus YBR021W, strain FUR4, stronger effect = lower value 0.962 | locus YBR023C, strain chs3, stronger effect = lower value 1.03 | locus YBR229C, strain ROT2, stronger effect = lower value 0.942 | locus YBR231C, strain swc5, stronger effect = lower value 1.05 | locus YBR279W, strain paf1, stronger effect = lower value 1.02 | locus YCL011C, strain gbp2, stronger effect = lower value 1.04 | locus YCL016C, strain dcc1, stronger effect = lower value 1.02 | locus YCL029C, strain bik1, stronger effect = lower value 0.973 | locus YCL061C, strain MRC1, stronger effect = lower value 1.07 | locus YCL069W, strain vba3, stronger effect = lower value 1.05 | locus YCR088W, strain abp1, stronger effect = lower value 1.06 | locus YDL005C, strain med2, stronger effect = lower value 1.05 | locus YDL035C, strain GPR1, stronger effect = lower value 0.939 | locus YDL040C, strain nat1, stronger effect = lower value 1.01 | locus YDL074C, strain BRE1, stronger effect = lower value 0.981 | locus YDL101C, strain DUN1, stronger effect = lower value 0.986 | locus YDL185W, strain tfp1, stronger effect = lower value 0.964 | locus YDL192W, strain arf1, stronger effect = lower value 0.988 | locus YDR001C, strain nth1, stronger effect = lower value 1.07 | locus YDR069C, strain doa4, stronger effect = lower value 1.04 | locus YDR101C, strain arx1, stronger effect = lower value 0.985 | locus YDR137W, strain rgp1, stronger effect = lower value 1.02 | locus YDR159W, strain sac3, stronger effect = lower value 1.04 | locus YDR162C, strain NBP2, stronger effect = lower value 0.947 | locus YDR195W, strain ref2 1.12 | locus YDR297W, strain sur2, stronger effect = lower value 1.03 | locus YDR318W, strain mcm21, stronger effect = lower value 0.983 | locus YDR334W, strain swr1, stronger effect = lower value 1.07 | locus YDR335W, strain msn5, stronger effect = lower value 1.05 | locus YDR388W, stronger effect = lower value 0.992 | locus YDR392W, strain spt3, stronger effect = lower value 1.04 | locus YDR502C, strain sam2, stronger effect = lower value 0.993 | locus YEL003W, strain gim4, stronger effect = lower value 1.04 | locus YEL037C, strain rad23, stronger effect = lower value 1.05 | locus YEL061C, strain CIN8 (second series), stronger effect = lower value 1.05 | locus YEL061C, strain CIN8, stronger effect = lower value 0.981 | locus YER015W, strain faa2, stronger effect = lower value 1.04 | locus YER016W, strain bim1, stronger effect = lower value 1.03 | locus YER110C, stronger effect = lower value 0.992 | locus YER111C, strain swi4, stronger effect = lower value 1.07 | locus YER155C, strain BEM2 (second series), stronger effect = lower value 1.09 | locus YER155C, strain BEM2, stronger effect = lower value 0.998 | locus YER167W, strain BCK2, stronger effect = lower value 0.984 | locus YFR010W, strain ubp6, stronger effect = lower value 1.08 | locus YGL078C, strain dbp3, stronger effect = lower value 0.99 | locus YGL086W, strain mad1, stronger effect = lower value 0.997 | locus YGL167C, strain pmr1, stronger effect = lower value 1.04 | locus YGL173C, strain kem1, stronger effect = lower value 1.03 | locus YGL227W, strain vid30, stronger effect = lower value 1.08 | locus YGL240W, strain doc1, stronger effect = lower value 1.03 | locus YGL248W, strain PDE1, stronger effect = lower value 0.987 | locus YGL253W, strain hxk2, stronger effect = lower value 1.05 | locus YGR135W, strain pre9, stronger effect = lower value 0.992 | locus YGR229C, strain SMI1, stronger effect = lower value 0.982 | locus YGR252W, strain gcn5, stronger effect = lower value 0.944 | locus YHR013C, strain ard1, stronger effect = lower value 1.02 | locus YHR027C, strain rpn1, stronger effect = lower value 1.03 | locus YHR030C, strain SLT2, stronger effect = lower value 0.984 | locus YHR079C, strain IRE1 (second series), stronger effect = lower value 0.996 | locus YHR094C, strain hxt1, stronger effect = lower value 0.988 | locus YHR129C, strain ARP1, stronger effect = lower value 0.996 | locus YHR142W, strain chs7, stronger effect = lower value 1.07 | locus YHR200W, strain rpn10, stronger effect = lower value 0.988 | locus YIL066C, strain RNR3, stronger effect = lower value 0.907 | locus YIL073C, strain SPO22, stronger effect = lower value 1.02 | locus YIL125W, strain kgd1, stronger effect = lower value 0.99 | locus YIR030C, strain dcg1, stronger effect = lower value 1.01 | locus YJL092W, strain hpr5, stronger effect = lower value 1.07 | locus YJL095W, strain BCK1 (second series), stronger effect = lower value 1.03 | locus YJL095W, strain BCK1, stronger effect = lower value 1.06 | locus YJL115W, strain asf1, stronger effect = lower value 1.08 | locus YJL129C, strain trk1, stronger effect = lower value 1.07 | locus YJL134W, strain LCB3, stronger effect = lower value 0.98 | locus YJL154C, strain vps35, stronger effect = lower value 1.05 | locus YJL164C, strain tpk1, stronger effect = lower value 1.02 | locus YJL166W, strain qcr8, stronger effect = lower value 1.02 | locus YJL168C, strain set2, stronger effect = lower value 0.989 | locus YJL187C, strain SWE1 (second series), stronger effect = lower value 1.01 | locus YJL187C, strain SWE1, stronger effect = lower value 1.02 | locus YJR043C, strain POL32, stronger effect = lower value 0.929 | locus YKL009W, strain mrt4, stronger effect = lower value 0.994 | locus YKL068W, stronger effect = lower value 0.981 | locus YKL085W, strain MDH1 (second series), stronger effect = lower value 0.996 | locus YKL085W, strain MDH1, stronger effect = lower value 0.996 | locus YKL160W, strain elf1, stronger effect = lower value 1.02 | locus YKR001C, strain vps1, stronger effect = lower value 0.992 | locus YKR091W, strain srl3, stronger effect = lower value 1.03 | locus YLL001W, strain dnm1, stronger effect = lower value 1.05 | locus YLL026W, stronger effect = lower value 1.02 | locus YLL041C, strain sdh2, stronger effect = lower value 1.03 | locus YLR027C, strain aat2, stronger effect = lower value 1.03 | locus YLR039C, strain RIC1, stronger effect = lower value 0.981 | locus YLR058C, strain SHM2, stronger effect = lower value 0.971 | locus YLR102C, strain apc9, stronger effect = lower value 0.993 | locus YLR221C, strain rsa3, stronger effect = lower value 1.03 | locus YLR258W, strain gsy2, stronger effect = lower value 1.03 | locus YLR262C, strain YPT6 (second series), stronger effect = lower value 0.986 | locus YLR262C, strain YPT6, stronger effect = lower value 1.01 | locus YLR268W, strain sec22, stronger effect = lower value 0.999 | locus YLR320W, strain mms22, stronger effect = lower value 1.04 | locus YLR330W, strain CHS5, stronger effect = lower value 0.99 | locus YLR342W, strain FKS1 (second series), stronger effect = lower value 0.918 | locus YLR342W, strain FKS1, stronger effect = lower value 1.04 | locus YLR357W, strain rsc2, stronger effect = lower value 1.12 | locus YLR370C, strain arc18, stronger effect = lower value 1.06 | locus YLR371W, strain rom2, stronger effect = lower value 0.981 | locus YLR384C, strain iki3, stronger effect = lower value 1.03 | locus YLR418C, strain cdc73, stronger effect = lower value 0.997 | locus YML016C, strain PPZ1, stronger effect = lower value 0.973 | locus YML032C, strain rad52, stronger effect = lower value 0.983 | locus YML120C, strain ndi1, stronger effect = lower value 1.03 | locus YML124C, strain tub3, stronger effect = lower value 0.991 | locus YMR058W, strain fet3, stronger effect = lower value 1.08 | locus YMR078C, strain ctf18, stronger effect = lower value 0.979 | locus YMR125W, strain sto1, stronger effect = lower value 1.09 | locus YMR129W, stronger effect = lower value 1.05 | locus YMR205C, strain PFK2, stronger effect = lower value 1.05 | locus YMR223W, strain ubp8, stronger effect = lower value 0.997 | locus YMR231W, strain pep5, stronger effect = lower value 1.05 | locus YMR263W, strain SAP30, stronger effect = lower value 1 | locus YMR307W, strain GAS1, stronger effect = lower value 0.965 | locus YNL067W, strain RPL9B, stronger effect = lower value 1.06 | locus YNL071W, strain lat1, stronger effect = lower value 1.02 | locus YNL153C, strain GIM3, stronger effect = lower value 1.02 | locus YNL209W, strain ssb2, stronger effect = lower value 1.03 | locus YNL233W, strain BNI4, stronger effect = lower value 1.05 | locus YNL248C, strain rpa49, stronger effect = lower value 1.07 | locus YNL250W, strain rad50, stronger effect = lower value 0.972 | locus YNL271C, strain bni1, stronger effect = lower value 0.988 | locus YNL298W, strain CLA4, stronger effect = lower value 0.98 | locus YNL307C, strain MCK1, stronger effect = lower value 0.988 | locus YNL322C, strain KRE1 (second series), stronger effect = lower value 1.04 | locus YNR049C, strain mso1, stronger effect = lower value 1.06 | locus YNR052C, strain pop2, stronger effect = lower value 0.998 | locus YOL012C, strain htz1 1.22 | locus YOL147C, strain pex11, stronger effect = lower value 0.995 | locus YOR001W, strain rrp6, stronger effect = lower value 1.03 | locus YOR061W, strain CKA2, stronger effect = lower value 0.953 | locus YOR069W, strain VPS5, stronger effect = lower value 0.985 | locus YOR070C, strain gyp1, stronger effect = lower value 1.02 | locus YOR080W, strain dia2, stronger effect = lower value 1.04 | locus YOR083W, strain WHI5, stronger effect = lower value 1.01 | locus YOR106W, strain vam3, stronger effect = lower value 1.02 | locus YOR136W, strain idh2, stronger effect = lower value 1 | locus YOR144C, strain elg1, stronger effect = lower value 0.999 | locus YOR184W, strain ser1, stronger effect = lower value 0.985 | locus YOR265W, strain rbl2, stronger effect = lower value 1.03 | locus YOR270C, strain vph1, stronger effect = lower value 1.16 | locus YOR290C, strain snf2, stronger effect = lower value 1.04 | locus YOR316C, strain cot1, stronger effect = lower value 0.994 | locus YPL051W, strain arl3, stronger effect = lower value 1 | locus YPL055C, strain LGE1, stronger effect = lower value 0.959 | locus YPL078C, strain atp4, stronger effect = lower value 1.05 | locus YPL106C, strain sse1, stronger effect = lower value 1.06 | locus YPL240C, strain hsp82, stronger effect = lower value 1.02 | locus YPL241C, strain CIN2, stronger effect = lower value 0.984 | locus YPR119W, strain clb2, stronger effect = lower value 0.988 | locus YPR141C, strain kar3, stronger effect = lower value 0.989 | locus YPR163C, strain tif3, stronger effect = lower value 0.977 | locus YPR167C, strain met16, stronger effect = lower value 0.992 | strain wtn01, stronger effect = lower value 0.976
active: locus YBR171W, strain sec66, stronger effect = lower value 1.11 [resistant] | locus YKR026C, strain gcn3, stronger effect = lower value 1.08 [resistant]
